Screening results: PubChem, several laboratories
Hits are enriched below; roughly 3.6% of the tested compounds scored in any of these assays.
esBAF inh: inhibitors of esBAF chromatin remodeling in mouse ES cells; Bmi1-luciferase knock-in reporter, 24 h; 100% = twice the neutral-well signal; reporter increase, % at 12.5 µM; hit rate 2% among 350,000; in the data active = activation above about 40%; inconclusive = no clear call, values can overlap the other calls;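 also: a rise in the Bmi1 reporter signal indicates esBAF inhibition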
Wnt bcat act: activates Wnt/beta-catenin signaling in a reporter cell assay; AID 743398; activation, % at 9.35 µM; hit rate 1.2% among 300,000; activator, plate reader; in the data active = activation above about 30%, passing the limit was not always enough; inconclusive = no clear call, values can overlap the other calls
APOBEC3A inh: blocks human APOBEC3A ssDNA deamination; P31941; recombinant A3A, FAM/TAMRA ssDNA deamination fluorescence; inhibition, % at 20 µM; hit rate 0.41% among 330,000;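 active = at least 40% inhibition at 20 µM here, with at most 30% in a related deaminase screen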
Target sequence (P31941 whole entry, looked up): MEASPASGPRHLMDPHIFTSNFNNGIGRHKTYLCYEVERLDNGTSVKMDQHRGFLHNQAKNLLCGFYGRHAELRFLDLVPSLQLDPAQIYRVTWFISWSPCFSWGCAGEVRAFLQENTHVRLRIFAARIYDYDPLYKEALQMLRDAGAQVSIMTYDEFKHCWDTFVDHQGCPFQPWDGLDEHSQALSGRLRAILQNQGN
PHOSPHO1 block: inhibitors of human PHOSPHO1 phosphatase | recombinant PHOSPHO1, absorbance phosphatase assay | inhibition, % at 13.3 µM | AID 1565 | Q8TCT1 | hit rate 1.1% among 290,000; in the data active = inhibition above about 60%
A3G deaminase: APOBEC3G (human) deaminase inhibition; hit rate 0.28% among 330,000; Q9HC16; inhibition, % at 20 µM; recombinant A3G, ssDNA deamination FAM/TAMRA fluorescence;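 active = inhibition of at least 40% at 20 µM, with no more than 30% in the related APOBEC3A deaminase screen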
Target sequence (Q9HC16 whole entry, looked up): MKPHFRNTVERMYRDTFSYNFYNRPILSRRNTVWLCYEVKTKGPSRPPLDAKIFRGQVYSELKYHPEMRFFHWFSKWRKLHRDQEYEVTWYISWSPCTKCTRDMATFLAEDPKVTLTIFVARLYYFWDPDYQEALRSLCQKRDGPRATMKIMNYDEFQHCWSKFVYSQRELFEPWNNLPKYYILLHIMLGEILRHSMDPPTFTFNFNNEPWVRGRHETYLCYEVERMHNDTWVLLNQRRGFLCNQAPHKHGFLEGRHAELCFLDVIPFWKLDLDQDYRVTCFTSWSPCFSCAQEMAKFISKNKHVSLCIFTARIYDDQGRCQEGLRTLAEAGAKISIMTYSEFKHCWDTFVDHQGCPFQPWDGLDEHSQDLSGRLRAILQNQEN
MITF TRPM1 HTS: increases MITF-driven TRPM1 promoter luciferase signal. activation, % at 12.5 µM. AID 588334. SK-MEL-5 TRPM1-promoter luciferase, 24 h; % of positive control, neutral wells = 0. hit rate 0.75% among 300,000;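 active = mean activation of at least 80% with every replicate also reaching 80%; inconclusive = mean reaches 80% but some replicate falls short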
Of the large screens only hits and unclear results are named; the others gave an inactive call.

O=C(c1cc(-c2cccc(Cl)c2)on1)N1CCCCCC1	esBAF inh 63, MITF TRPM1 HTS 113
CN1c2ccc(-c3cccc(F)c3)cc2[C@H]2[C@H](CCN2C(=O)Cc2cccnc2)[C@@H]1CO	none (no result: Wnt bcat act, APOBEC3A inh, PHOSPHO1 block, A3G deaminase, MITF TRPM1 HTS)
CCn1c(COc2ccc(Cl)cc2)nnc1SCc1nc2ccccc2[nH]1	PHOSPHO1 block 91 (no result: Wnt bcat act)
CC(=O)N(C)C[C@H]1Oc2cc(C#Cc3ccccc3)ccc2S(=O)(=O)N([C@H](C)CO)C[C@H]1C	none (no result: Wnt bcat act, APOBEC3A inh, PHOSPHO1 block, A3G deaminase, MITF TRPM1 HTS)
C[C@@H](NC(=O)[C@H]1N[C@H]2c3ccc(-c4ccncc4)c(=O)n3C[C@H]2[C@@H]1CO)c1ccccc1	none (no result: Wnt bcat act, APOBEC3A inh, PHOSPHO1 block, A3G deaminase, MITF TRPM1 HTS)
CCC(=O)N(C)C[C@@H]1Oc2cc(-c3ccc(C)cc3)ccc2S(=O)(=O)N([C@H](C)CO)C[C@H]1C	none (no result: Wnt bcat act, APOBEC3A inh, PHOSPHO1 block, A3G deaminase, MITF TRPM1 HTS)
Cc1nc2ccc(NC(=S)NCc3ccccc3)cc2nc1C	esBAF inh 41.3
Cc1ccc(NC(=O)c2sc3nc(N4CCOCC4)c4c(c3c2N)CC(C)(C)OC4)cc1	none
O=C(C[C@@H]1CC[C@@H]2[C@H](COC[C@@H](O)CN2C(=O)Nc2ccccc2)O1)NCCc1ccncc1	none (no result: Wnt bcat act, APOBEC3A inh, PHOSPHO1 block, A3G deaminase, MITF TRPM1 HTS)
Cc1c(C)n(C(=O)CSc2nccn2C)c2ccccc12	PHOSPHO1 block 61.1 (no result: Wnt bcat act, MITF TRPM1 HTS)
O=C(Nc1ccccc1)c1cc2ccc3ccccc3c2s1	esBAF inh 79.1, Wnt bcat act 65.7
Cc1ccc(NC(=O)c2cc3ccccc3o2)nc1	Wnt bcat act 65 (no result: esBAF inh, PHOSPHO1 block)
CCOC(=O)C1(Cc2ccccc2Cl)CCN(C(=O)c2cnccn2)CC1	esBAF inh 66.7
C(=N\Nc1nc2ccccc2[nH]1)/c1c[nH]c2ccccc12	MITF TRPM1 HTS 123 (no result: esBAF inh, Wnt bcat act)
CCOC(=O)C(CNc1ccc(OCc2ccccc2)cc1)NC(=O)c1ccccc1 (stereo not given)	Wnt bcat act 43.9 (no result: esBAF inh, APOBEC3A inh, PHOSPHO1 block, A3G deaminase, MITF TRPM1 HTS)
C=CCOC(=O)/C(=C\c1ccccc1)NC(=O)c1ccc(C)cc1	none (no result: esBAF inh)
CN(CC(=O)Nc1cccc(F)c1)C(=O)c1cn2ccccc2n1	none (no result: PHOSPHO1 block)
CC(=O)c1cccc(OCC(=O)Nc2cc(Cl)ccc2-n2cncn2)c1	MITF TRPM1 HTS 84 (no result: esBAF inh, PHOSPHO1 block)
CCN(C(=O)c1cc2c(=O)n3cccc(C)c3nc2s1)C1CCCCC1	esBAF inh 67
CCCCC(CC)C1OCC(C[N+]2(C)CCOCC2)O1 (stereo not given)	none (no result: esBAF inh)
Nn1c(SCc2nc3ccccc3[nH]2)nnc1-c1ccccc1	none (no result: Wnt bcat act, MITF TRPM1 HTS)
O=C(Nc1sc(-c2ccccc2)cc1C(=O)O)c1ccccc1	Wnt bcat act 34 (no result: esBAF inh)
Cc1noc(C)c1NC(=O)Nc1ccc2c(c1)CC(=O)N([C@@H](C)CO)C[C@H](C)[C@H](CN(C)C(=O)Nc1ccccc1)O2	none (no result: Wnt bcat act, APOBEC3A inh, PHOSPHO1 block, A3G deaminase, MITF TRPM1 HTS)
CC(=O)c1ccc(OCc2cc(C(=O)N(C)C3CCOC3)no2)cc1 (stereo not given)	esBAF inh 61.2
CSc1ccccc1OCc1cc(C(=O)N2CCCC(C)C2)no1 (stereo not given)	esBAF inh 61.8, Wnt bcat act 50.7, MITF TRPM1 HTS 158.6
CCS(=O)(=O)Nc1ccc2c(c1)C(=O)N(C)C[C@H](OC)[C@@H](C)CN(C(=O)C1CC1)[C@H](C)CO2	none (no result: Wnt bcat act, APOBEC3A inh, PHOSPHO1 block, A3G deaminase, MITF TRPM1 HTS)
COCC(=O)Nc1ccc2c(c1)C(=O)N(C)[C@@H]1CC[C@@H](CC(=O)Nc3cn(C)nc3C)O[C@@H]1CO2	none (no result: Wnt bcat act, APOBEC3A inh, PHOSPHO1 block, A3G deaminase, MITF TRPM1 HTS)
S=C(N/N=C/c1ccc(Br)cc1)N1CCCCC1	esBAF inh 49.6 (no result: MITF TRPM1 HTS)
CCC(=O)Nc1ccc2c(c1)C(=O)N(C)C[C@H](OC)[C@@H](C)CN(Cc1cccc(F)c1)[C@@H](C)CO2	none (no result: Wnt bcat act, APOBEC3A inh, PHOSPHO1 block, A3G deaminase, MITF TRPM1 HTS)
Cc1ccc(S(=O)(=O)Nc2ccc3c(c2)C(=O)N([C@H](C)CO)C[C@H](C)[C@H](CN(C)Cc2ccccc2)OCCCC[C@H](C)O3)cc1	none (no result: Wnt bcat act, APOBEC3A inh, PHOSPHO1 block, A3G deaminase, MITF TRPM1 HTS)
O=C(C[C@H]1C[C@@H]2c3cc(NC(=O)CC4CC4)ccc3O[C@@H]2[C@H](CO)O1)NCCN1CCCCC1	none (no result: Wnt bcat act, APOBEC3A inh, PHOSPHO1 block, A3G deaminase, MITF TRPM1 HTS)
C[C@@H](O)C#Cc1ccc2c(c1)O[C@H](CN(C)Cc1ccncc1)[C@@H](C)CN([C@@H](C)CO)S2(=O)=O	none (no result: Wnt bcat act, APOBEC3A inh, PHOSPHO1 block, A3G deaminase, MITF TRPM1 HTS)
CC(=O)c1ccc(OCc2cc(C(=O)N(C)CCOc3ccc(C)cc3)no2)cc1	MITF TRPM1 HTS 116.0 (no result: esBAF inh)
CCCNC(=O)C[C@H]1CC[C@H]2[C@H](COc3ccc(NC(=O)CCC)cc3C(=O)N2C)O1	none (no result: Wnt bcat act, APOBEC3A inh, PHOSPHO1 block, A3G deaminase, MITF TRPM1 HTS)
c1ccc(-c2ncc(CSc3nncn3-c3ccccc3)s2)cc1	none (no result: esBAF inh, Wnt bcat act)
CC(=O)N1CCN(C(=S)c2ccc(N(C)C)cc2)CC1	PHOSPHO1 block 90
COC(=O)[C@]1(C)N[C@H](CN(C)C(=O)Nc2ccccc2)[C@@H]2C(=O)N(C)C(=O)[C@@H]21	none (no result: PHOSPHO1 block)
